In ChEMBL document CHEMBL2218924, “A broad activity screen in support of a chemogenomic map for kinase signalling research and drug discovery” (Biochem J, 2013):

Target: Death-associated protein kinase 1 (Homo sapiens) (UniProt P53355)
Conditions: at 1 µM

Chain of Death-associated protein kinase 1 (Homo sapiens) (P53355 whole entry, looked up): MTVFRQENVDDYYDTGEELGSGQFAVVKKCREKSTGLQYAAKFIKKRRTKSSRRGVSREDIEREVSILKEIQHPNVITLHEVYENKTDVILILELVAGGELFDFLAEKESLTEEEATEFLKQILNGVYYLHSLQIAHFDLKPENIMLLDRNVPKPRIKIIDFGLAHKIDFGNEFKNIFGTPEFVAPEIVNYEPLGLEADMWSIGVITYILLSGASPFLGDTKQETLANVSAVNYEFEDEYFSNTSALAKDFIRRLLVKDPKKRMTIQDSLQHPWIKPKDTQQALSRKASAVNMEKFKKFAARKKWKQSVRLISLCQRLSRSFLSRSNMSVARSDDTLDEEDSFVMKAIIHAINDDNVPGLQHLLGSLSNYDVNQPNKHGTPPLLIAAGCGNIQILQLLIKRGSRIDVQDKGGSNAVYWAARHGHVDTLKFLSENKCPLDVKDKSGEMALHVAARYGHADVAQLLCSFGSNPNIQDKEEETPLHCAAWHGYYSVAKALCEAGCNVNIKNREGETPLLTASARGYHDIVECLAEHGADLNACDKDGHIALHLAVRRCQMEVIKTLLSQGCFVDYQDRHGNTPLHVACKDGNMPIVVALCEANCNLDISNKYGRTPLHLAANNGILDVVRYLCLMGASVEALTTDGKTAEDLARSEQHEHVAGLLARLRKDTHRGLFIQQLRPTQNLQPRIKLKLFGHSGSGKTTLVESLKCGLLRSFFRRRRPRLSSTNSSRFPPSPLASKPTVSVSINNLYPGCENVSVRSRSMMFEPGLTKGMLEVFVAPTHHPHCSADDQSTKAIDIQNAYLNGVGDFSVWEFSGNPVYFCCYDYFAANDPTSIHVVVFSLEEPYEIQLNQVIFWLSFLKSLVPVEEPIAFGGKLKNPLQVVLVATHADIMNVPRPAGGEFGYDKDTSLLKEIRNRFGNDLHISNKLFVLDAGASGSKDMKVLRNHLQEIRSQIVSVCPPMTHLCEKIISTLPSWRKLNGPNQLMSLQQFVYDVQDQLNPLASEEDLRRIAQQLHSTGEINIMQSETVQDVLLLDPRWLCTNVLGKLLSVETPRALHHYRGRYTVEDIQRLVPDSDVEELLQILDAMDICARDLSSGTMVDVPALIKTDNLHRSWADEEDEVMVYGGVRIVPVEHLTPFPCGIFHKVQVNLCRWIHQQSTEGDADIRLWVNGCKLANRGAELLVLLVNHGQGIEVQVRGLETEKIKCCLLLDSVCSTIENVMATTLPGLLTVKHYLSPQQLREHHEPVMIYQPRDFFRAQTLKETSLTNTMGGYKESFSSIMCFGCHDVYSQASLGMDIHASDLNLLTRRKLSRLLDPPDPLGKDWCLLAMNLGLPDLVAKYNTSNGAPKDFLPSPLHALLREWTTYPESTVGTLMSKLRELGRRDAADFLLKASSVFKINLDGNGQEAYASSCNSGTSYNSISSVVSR

Row | SMILES | residual activity [%]
1 | O=C(CCCc1ccc(-c2ccccc2F)cc1)Nc1ccc(O)cc1 | 95
2 | Cc1cc(Nc2nc(-c3ccccc3)nc3ccccc23)n[nH]1 | 59
3 | CCOc1cc2ncnc(Nc3cccc(Br)c3)c2cc1OCC | 83
4 | CN(C)S(=O)(=O)c1ccc2c(c1)/C(=C/c1cc3c([nH]1)CCCC3)C(=O)N2 | 90
5 | Nc1ccc2ncnc(NCCc3ccc(Oc4ccccc4)cc3)c2c1 | 94
6 | O=C1C(Cl)=C(N2C(=O)CCC2=O)C(=O)c2ccccc21 | 91
7 | Cc1cc2ncc(-c3ccccc3)nc2cc1C | 92
8 | CC[n+]1c(/C=C/N(C)c2ccccc2)n(-c2ccccc2)c2ccc(-c3nc4ccccc4s3)cc21 | 79
9 | Nc1nc(Nc2ccc(S(N)(=O)=O)cc2)nn1C(=O)c1c(F)cccc1F | 97
10 | Cn1nc2c3c(cccc31)C(=O)c1ccccc1-2 | 85
11 | Cc1nc2cc3nc(-c4cccs4)cnc3cc2n1C | 94
12 | COc1ccc(-c2cnc3c(-c4ccsc4)cnn3c2)cc1 | 97
13 | O=[N+]([O-])c1ccc(-c2nc(-c3ccc(F)cc3)c(-c3ccncc3)[nH]2)cc1 | 74
14 | Nc1ncnc2[nH]nc(Nc3ccc(F)cc3)c12 | 102
15 | CC#CC(=O)Nc1cc2c(Nc3ccc(F)c(Cl)c3)ncnc2cn1 | 88
16 | Cn1cc(/C=C2\C(=O)Nc3ccc(S(N)(=O)=O)cc32)c2ccccc21 | 94
17 | CC(C)[C@H](CO)Nc1nc(Nc2cc(N)cc(Cl)c2)c2ncn(C(C)C)c2n1 | 92
18 | Cn1cnc2cc3c(Nc4cccc(Br)c4)ncnc3cc21 | 94
19 | Cc1ccc(S(=O)(=O)/C=C/C#N)cc1 | 88
20 | Nc1n[nH]c2nnc(-c3c(-c4ccccc4)nn4ccccc34)cc12 | 83
21 | COc1ccc(CNc2nc(N(CCO)CCO)nc3c2ncn3C(C)C)cc1 | 93
22 | O=C(Nc1nc2ccccc2n1CCN1CCOCC1)c1cccc([N+](=O)[O-])c1 | 85
23 | O=C(Nc1cccc(Nc2cc(Nc3cccc(C(F)(F)F)c3)ncn2)c1)C1CC1 | 109
24 | O=C1Nc2ccccc2/C1=C1/Nc2ccccc2/C1=N\OCCC(O)CO (stereo not given) | 81
25 | O=C1NC(=O)c2c1c1c3ccccc3[nH]c1n1cncc21 | 57
26 | CC(C)(C)n1nc(Cc2cccc3ccccc23)c2c(N)ncnc21 | 86
27 | CO[C@@H]1[C@H](N(C)C(=O)c2ccccc2)C[C@H]2O[C@]1(C)n1c3ccccc3c3c4c(c5c6ccccc6n2c5c31)C(=O)NC4 | 63
28 | O=C(O)c1ccc2c3c1cccc3c(=O)n1c3ccccc3nc21 | 79
29 | CNc1cc2c(Nc3cccc(Br)c3)ncnc2cn1 | 97
30 | O=C1NC(=O)C(c2cn(CCCO)c3ncccc23)=C1c1cnccn1 | 94
